# In the library only some 2.2% were active in any assay of this set; here they are far more common.
# HTR5A ag ctr – HTR5A agonism, opioid heterodimer counter-screen; 340,000 tested, 0.61% active; activation, % at 9.3 µM; P47898; HTR5A agonist assay, luminescence, cell-based; in the data active = activation mostly above about 9.5%, no sharp cut-off; inactive = mostly below about 7.6%
# MOR-DOR ag-1 – OPRM1-OPRD1 heterodimerization agonism. P35372+P41143. cells, luminescence. activation, % at 9.3 µM. 340,000 tested, 0.3% active. AID 504326
# MOR-DOR inv ag – inverse agonists of human mu-delta opioid receptor heterodimerization. P35372+P41143. cell-based MOR-DOR heterodimer luminescence, inverse agonism. inhibition, % at 9.3 µM. 340,000 tested, 0.21% active. AID 504357; in the data active = inhibition above about 22%, passing the limit was not always enough
# sPLA2-III inh – Blocks human group III sPLA2 activity; Q9NZ20; QFRET BODIPY PC-A2 liposome hydrolysis, fluorescence; inhibition, % at 12.2 µM; 370,000 tested, 0.56% active;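 active = inhibition above mean plus 3 SD of compounds lying within the high and low control bounds, cut at about 19% in these data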
# HTR5A inv ctr – HTR5A inverse agonism, opioid heterodimer counter-screen; inhibition, % at 9.3 µM; P47898; 340,000 tested, 0.083% active; HTR5A cell line, luminescence; AID 504634; in the data active = inhibition mostly above about 23%, no sharp cut-off; inactive = mostly below about 18%
# m5-HT2A agonist – mouse HTR2A agonism via beta-arrestin recruitment. P35363. CHO-K1 mHTR2A beta-arrestin complementation, luminescence; percent of 30 µM serotonin response. activation, % at 7.6 µM. 360,000 tested, 0.66% active. AID 624169;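 active = activation above a run cutoff, the mean activation of all tested compounds plus 3 SD, cut at about 14% in these data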
# Target sequence (P35363 whole entry, looked up): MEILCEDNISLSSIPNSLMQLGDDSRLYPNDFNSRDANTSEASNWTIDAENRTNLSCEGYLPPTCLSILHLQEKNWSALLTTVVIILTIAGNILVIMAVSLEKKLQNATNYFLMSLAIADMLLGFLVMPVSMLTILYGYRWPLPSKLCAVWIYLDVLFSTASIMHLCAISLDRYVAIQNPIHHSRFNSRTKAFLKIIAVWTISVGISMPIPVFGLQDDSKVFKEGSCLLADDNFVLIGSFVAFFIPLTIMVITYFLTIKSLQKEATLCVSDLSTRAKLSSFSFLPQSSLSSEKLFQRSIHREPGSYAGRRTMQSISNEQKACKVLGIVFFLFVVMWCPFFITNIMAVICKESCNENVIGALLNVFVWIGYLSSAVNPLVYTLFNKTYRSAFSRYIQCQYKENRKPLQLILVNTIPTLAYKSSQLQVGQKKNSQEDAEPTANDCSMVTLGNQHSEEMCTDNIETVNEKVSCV
# MOR-DOR ag-2 – promotes OPRM1-OPRD1 heterodimerization in HTR5A counter-screen; activation, % at 9.3 µM; U2OS counter-screen cells, complementation luminescence, 3 h; 800 tested, 13% active; AID 504913; shares compounds with HTR5A ag ctr
# HTR5A ag confirm – confirmation of human HTR5A agonists. shares compounds with HTR5A ag ctr. HTR5A agonist cell assay, luminescence. activation, % at 9.3 µM. 800 tested, 17% active. AID 504915; in the data active = activation above about 17%
# OPRM1 ag – OPRM1 agonism in mouse HTR2A counterscreen; shares compounds with m5-HT2A agonist; U2OS OPRM1 beta-arrestin PathHunter, luminescence; DMSO 0%, DAMGO 9.3 µM 100%; activation, % at 9.3 µM; 2,300 tested, 5.3% active;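 active = mean activation above the mean of DMSO-only wells plus 3 SD, cut at about 0.5% in these data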
# HTR2A ag conf – confirmation of mouse HTR2A serotonin receptor agonists; shares compounds with m5-HT2A agonist; CHO-K1 PathHunter beta-arrestin recruitment, luminescence; DMSO 0%, 30 µM serotonin 100%; activation, % at 7.6 µM; 2,300 tested, 19% active; AID 624381;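 active = mean activation across triplicates above the hit threshold derived in the original primary screen, cut at about 15% in these data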
# hGIII sPLA2 conf – human GIII-sPLA2 inhibition, confirmation; 2,000 tested, 34% active; inhibition, % at 12.2 µM; shares compounds with sPLA2-III inh; recombinant hGIII-sPLA2, BODIPY PC-A2 QFRET fluorescence;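 active = mean inhibition across triplicates above the hit cutoff set in the earlier primary screen, cut at about 19% in these data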
# BODIPY interf – counter-screen for HGIII-sPLA2 inhibitors: 535nm fluorescence interference; BODIPY FL product fluorescence interference, QFRET; 2,000 tested, 8.5% active; shares compounds with sPLA2-III inh; AID 743282; inhibition, % at 12.2 µM;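 active = average inhibition above the solvent-only control mean plus 3 SD, cut at about 6% in these data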
# Hits are given with their value; n = inactive; x = not tested or not shown. Rule as the data show it, unless noted: active = activation above about 18%; inactive = the rest.
SMILES,HTR5A ag ctr,MOR-DOR ag-1,MOR-DOR inv ag,sPLA2-III inh,HTR5A inv ctr,m5-HT2A agonist,OPRM1 ag,HTR2A ag conf,others
CCOc1ccc(N2CC(C(=O)NCCc3c[nH]c4ccc(OC)cc34)CC2=O)cc1 (stereo unspecified),20.0,n,n,n,n,17.6,n,n,MOR-DOR ag-2=n;HTR5A ag confirm=n
O=C1CCCc2nc(N3CCN(c4ccccc4)CC3)ncc21,n,n,n,n,n,n,x,x,
C[C@H]1CN([C@@H](C)CO)C(=O)CCCn2nncc2CO[C@@H]1CN(C)C(=O)c1ccc(N2CCN(C)CC2)cc1,x,x,x,n,x,n,x,x,
c1ccc(Nc2nc(N3CCNCC3)nc(N3CCOCC3)n2)cc1,n,n,n,n,n,23,n,n,
O=C1/C(=C/c2cccc(O)c2)SC(=S)N1CC1CCCO1 (stereo unspecified),n,n,n,n,n,n,x,x,
CCCC(=O)Nc1cccc(-c2nc3ccccc3c(=O)o2)c1,n,n,n,n,n,15,n,n,
CCOC(=O)c1cccc(NC(=O)CN(C)S(=O)(=O)c2ccco2)c1,x,x,x,n,x,x,x,x,
O=C(O)c1ccc(/C=N/Nc2ccc(C(F)(F)F)cn2)cc1,n,n,n,n,n,18,n,n,
O=c1ccn(CCOc2ccc(Cl)cc2)c(=O)[nH]1,n,n,n,n,n,n,x,x,
O=C(NCc1ccccc1Cl)NCc1ccccc1Cl,n,n,n,n,n,n,x,x,
COC(=O)C1=C(C)N(CCc2c[nH]c3ccc(OC)cc23)C(=O)C1,17.1,n,n,n,n,17.2,n,n,MOR-DOR ag-2=n;HTR5A ag confirm=42.0
C[C@@H](NC(=O)C[C@H]1CC[C@H]2[C@@H](COc3ccc(NC(=O)Nc4ccccc4)cc3C(=O)N2C)O1)c1ccccc1,x,x,x,n,x,x,x,x,
O=C1C2C(c3cccc(/C=C/c4ccccc4)c3)CC=CC2C(c2ccc(C(F)(F)F)cc2)N1Cc1ccccc1 (stereo unspecified),n,n,n,n,n,17,n,n,
CC(C)C[C@H](NC(=O)N1CCn2c1nc1ccccc12)C(=O)NCCc1ccccc1,x,x,x,n,x,n,x,x,
COc1ccc2[nH]cc(CCNC(=O)C3CC(=O)N(c4ccc(Cl)cc4)C3)c2c1 (stereo unspecified),32.6,n,n,n,n,15.7,n,n,MOR-DOR ag-2=n;HTR5A ag confirm=n
COc1ccc(NC(=S)NNC(=O)COc2ccc(Cl)cc2Cl)cc1,n,n,n,n,n,n,x,x,
CNC(C#Cc1ccccc1)c1ccccc1C(F)(F)F (stereo unspecified),x,x,x,n,x,x,x,x,
COc1ccc(O)c(/C=N/NC(=S)NCCc2ccccc2)c1,n,n,n,n,n,n,x,x,
CCn1cc(C(=O)N2CCN(c3ccccc3F)CC2)c(=O)c2ccc(C)nc21,n,n,n,n,n,15,n,n,
O=C(Nc1ccc2c(c1)OCO2)OC1CCC12CCCCC2 (stereo unspecified),x,x,x,n,x,x,x,x,
CCOC(=O)c1c(CSC(=N)N)n(-c2ccc(C)cc2)c2cc(Br)c(OC(C)=O)cc12,16.7,n,n,25.5,n,n,x,x,MOR-DOR ag-2=n;HTR5A ag confirm=n;hGIII sPLA2 conf=n;BODIPY interf=n
CC(C)(C)CC(=O)Nc1nnc(C(F)(F)F)s1,n,n,n,n,n,n,x,x,
O=C(CCC(=O)c1ccccc1)NCCc1c[nH]c2ccccc12,93.5,n,n,n,n,21.4,n,n,MOR-DOR ag-2=n;HTR5A ag confirm=89.1
CCn1c(=O)ccc2cc([N+](=O)[O-])ccc21,n,n,n,n,n,14,n,n,
CC(C)(C)n1nnnc1C(c1ccccc1)N1CCN(C/C=C/c2ccccc2)CC1 (stereo unspecified),x,x,x,n,x,n,x,x,
SMILES,HTR5A ag ctr,MOR-DOR ag-1,MOR-DOR inv ag,sPLA2-III inh,HTR5A inv ctr,m5-HT2A agonist,OPRM1 ag,HTR2A ag conf,others
COc1ccccc1N1CCN(C(c2cccs2)C(C)NC(=O)c2cccnc2)CC1 (stereo unspecified),n,n,n,n,n,n,x,x,
CCC(c1nnnn1-c1ccc(OC)cc1)N1CCN(C/C=C/c2ccccc2)CC1 (stereo unspecified),x,x,x,n,x,15,n,24,
COc1ccc(CNC(=O)O[C@H]2CC[C@@]34CCCN3C(=O)CCC[C@H]4C2)cc1,x,x,x,n,x,x,x,x,
COc1ccc(C(=O)/C=C(\Nc2ccc(F)cc2)c2ccc(OC)cc2OC)c(OC)c1,x,x,x,n,x,x,x,x,
COc1ccc(C(=O)CC(=O)C(=O)NCCc2cccc(C)c2)cc1,15.9,n,n,n,n,16.7,n,n,MOR-DOR ag-2=n;HTR5A ag confirm=n
Cn1cccc1C(=O)NC(=O)COC(=O)CNS(=O)(=O)c1ccc(Br)cc1,17.3,n,n,n,n,n,x,x,MOR-DOR ag-2=n;HTR5A ag confirm=n
CC1(C)Cc2cccc(OCC(=O)Nc3ccccc3F)c2O1,n,n,n,n,n,n,x,x,
C#CCn1c(-c2cccs2)nc2ccccc21,n,n,n,n,n,22,n,n,
Cc1cc(C(C)(C)C)cc(C)c1CC1=NCCN1,90.5,n,n,n,n,24.4,n,24.3,MOR-DOR ag-2=n;HTR5A ag confirm=90.1
CC(O)/C=C/c1ccc2ccccc2n1 (stereo unspecified),n,n,n,n,n,19,n,n,
Cc1cn(CCOc2ccc(Cl)cc2)c(=O)[nH]c1=O,n,n,n,n,n,16.8,n,n,
Nn1c(SCC(=O)N2c3ccccc3Sc3ccc(Cl)cc32)nnc1-c1n[nH]c2c1CCC2,x,x,x,n,x,x,x,x,
COc1ccccc1CN(C)C(=O)CN1CCN(C(=O)c2cccs2)CC1,15.3,n,n,n,n,16.8,n,27.3,MOR-DOR ag-2=n;HTR5A ag confirm=32.0
Cc1ccccc1C(=O)Nc1ccnc(-c2ccncc2)n1,n,n,n,n,n,20,n,n,
O=C(CSc1n[nH]c(-c2ccco2)n1)Nc1sc2c(c1C(=O)Nc1ccccc1)CCCC2,18.5,n,n,n,n,16.3,n,18.1,MOR-DOR ag-2=n;HTR5A ag confirm=n
COc1ccc(C(O)c2nc(-c3cccc(C(C)C)c3)cs2)cc1 (stereo unspecified),x,x,x,n,x,n,x,x,
O=C(NCCc1ccccc1)OCc1cn(Cc2ccccc2F)nn1,x,x,x,n,x,x,x,x,

# Compound activity deposited in PubChem BioAssay by The Scripps Research Institute Molecular Screening Center.
